# Measurements published in PubChem BioAssay (EPA / NIEHS).
# Calls of active or inactive are those of the source. Rule for the calls: active = hit-call score of the fitted dose curve at least 0.9, where 1 is the maximum; inactive = score below 0.9.
# Tests used:
# [1] = CEETOX_H295R_PROG: CeeTox H295R High-throughput Steroidogenesis Assay for Progesterone (PROG) (AID 2283442); details: actives raise or lower the signal;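 note: human H295R adrenal cells primed with 10 µM forskolin before dosing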
# Outline: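 H295R adrenal cells prestimulated 48 h with 10 uM forskolin, then exposed 48 h to test chemical in 0.1% DMSO. Progesterone in medium quantified by HPLC-MS/MS after MTBE extraction; viability checked by MTT in same wells.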
# [2] = read-out: Tumor necrosis factor receptor superfamily member 6 (Homo sapiens) (UniProt P25445); assay: LTEA_HepaRG_FAS: Life Technologies and Expression Analysis (LTEA) Assay for Fas cell surface death receptor (FAS) using HepaRG (AID 2283447); details: mRNA level, 48 h; actives raise or lower the signal
# Outline: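 Differentiated human HepaRG cells, pre-cultured 48 h, were exposed in duplicate for 48 h to 8-point half-log concentrations (top 100 uM, 0.5% DMSO) in serum-free induction medium; FAS mRNA measured by qRT-PCR, normalized to ACTB/GAPDH/POLR2A, bidirectional fit versus DMSO.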
# [3] = read-out: Cyclin D2 (CCND2), CCND2 (gene 894); assay: LTEA_HepaRG_CCND2: Life Technologies and Expression Analysis (LTEA) Assay for Cyclin D2 (CCND2) using HepaRG (AID 2283449); details: mRNA level, 48 h; actives raise or lower the signal;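 note: CCND2 transcript measured by TaqMan qRT-PCR and normalised to three housekeeping genes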
# Outline: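 Differentiated human HepaRG cells were exposed for 48 h in serum-free induction medium to eight half-log concentrations topping at 100 uM (0.5% DMSO vehicle). CCND2 mRNA was quantified by TaqMan qRT-PCR, normalised to ACTB, GAPDH and POLR2A, and fitted bidirectionally against DMSO.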
# [4] = read-out: Cyclin Dependent Kinase Inhibitor 1A (CDKN1A), CDKN1A (gene 1026); assay: LTEA_HepaRG_CDKN1A: Life Technologies and Expression Analysis (LTEA) Assay for Cyclin Dependent Kinase Inhibitor 1A (CDKN1A) using HepaRG (AID 2283450); details: mRNA level, 48 h; actives raise or lower the signal
# Outline: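 Differentiated HepaRG cells in serum-free induction medium, exposed 48 h in duplicate to eight half-log concentrations up to 100 uM in 0.5% DMSO. mRNA measured by TaqMan qRT-PCR, normalized to ACTB, GAPDH, POLR2A; bidirectional fit versus DMSO.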
# [5] = read-out: Cyclin D1 (CCND1), CCND1 (gene 595); assay: LTEA_HepaRG_CCND1: Life Technologies and Expression Analysis (LTEA) Assay for Cyclin D1 (CCND1) using HepaRG (AID 2283451); details: mRNA level, 48 h; actives raise or lower the signal
# Outline: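 Differentiated HepaRG cells exposed 48 h in serum-free induction medium to eight half-log concentrations from 100 uM top, 0.5% DMSO, duplicates. CCND1 mRNA measured by Fluidigm TaqMan qRT-PCR, normalised to ACTB, GAPDH, POLR2A; bidirectional fit.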
# [6] = read-out: catalase (CAT), CAT (gene 847); assay: LTEA_HepaRG_CAT: Life Technologies and Expression Analysis (LTEA) Assay for catalase (CAT) using HepaRG (AID 2283452); details: mRNA level, 48 h; actives raise or lower the signal;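 for AC50: TaqMan qRT-PCR signal normalized to ACTB GAPDH and POLR2A housekeeping genes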
# Outline: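 Differentiated HepaRG cells in serum-free induction medium were dosed 48 h in duplicate, eight half-log concentrations from 100 uM in 0.5% DMSO. Transcript measured by TaqMan qRT-PCR, normalised to ACTB/GAPDH/POLR2A, fitted bidirectionally against DMSO.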
# [7] = read-out: Cytochrome P450 (CYP1A1), CYP1A1 (gene 1543); assay: LTEA_HepaRG_CYP1A1: Life Technologies and Expression Analysis (LTEA) Assay for Cytochrome P450 (CYP1A1) using HepaRG (AID 2283454); details: mRNA level, 48 h; actives raise or lower the signal
# Outline: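 Differentiated human HepaRG cells, after 48 h plating, exposed in duplicate for 48 h in serum-free induction medium to 8 half-log concentrations up to 100 uM in 0.5% DMSO. CYP1A1 mRNA by qRT-PCR, normalized to ACTB/GAPDH/POLR2A; bidirectional fit versus DMSO.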
# [8] = read-out: CFLAR gene, CFLAR (gene 8837); assay: LTEA_HepaRG_CFLAR: Life Technologies and Expression Analysis (LTEA) Assay for CFLAR gene using HepaRG (AID 2283455); details: mRNA level, 48 h; actives raise or lower the signal
# Outline: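 HepaRG cells were plated for 48 h, switched to serum-free induction medium, then exposed in duplicate for 48 h to 8 concentrations (top 100 uM, half-log steps, 0.5% DMSO). CFLAR mRNA was measured by qRT-PCR, normalized to ACTB, GAPDH and POLR2A.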
# [9] = read-out: Fatty acid synthase (Homo sapiens) (UniProt P49327); assay: LTEA_HepaRG_FASN: Life Technologies and Expression Analysis (LTEA) Assay for Fatty Acid Synthase (FASN) using HepaRG (AID 2283448); details: mRNA level, 48 h; actives raise or lower the signal
# Outline: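 FASN expression changes, up or down relative to 0.5% DMSO, were measured by qRT-PCR in human HepaRG cells after 48 h treatment with chemicals at eight concentrations (half-log steps from 100 uM).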
# [10] = read-out: flavin-containing dimethylaniline monooxygenases 3 (FMO3), FMO3 (gene 2328); assay: LTEA_HepaRG_FMO3: Life Technologies and Expression Analysis (LTEA) Assay for flavin-containing dimethylaniline monooxygenases 3 (FMO3) using HepaRG (AID 2283453); details: mRNA level, 48 h; actives raise or lower the signal
# Outline: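 Differentiated HepaRG cells in serum-free induction medium, exposed 48 h in duplicate to 8 half-log concentrations up to 100 uM in 0.5% DMSO. FMO3 mRNA by qRT-PCR, normalized to ACTB, GAPDH, POLR2A; bidirectional fit vs DMSO.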
# Fatty acid synthase (Homo sapiens), sequence (P49327 whole entry, looked up): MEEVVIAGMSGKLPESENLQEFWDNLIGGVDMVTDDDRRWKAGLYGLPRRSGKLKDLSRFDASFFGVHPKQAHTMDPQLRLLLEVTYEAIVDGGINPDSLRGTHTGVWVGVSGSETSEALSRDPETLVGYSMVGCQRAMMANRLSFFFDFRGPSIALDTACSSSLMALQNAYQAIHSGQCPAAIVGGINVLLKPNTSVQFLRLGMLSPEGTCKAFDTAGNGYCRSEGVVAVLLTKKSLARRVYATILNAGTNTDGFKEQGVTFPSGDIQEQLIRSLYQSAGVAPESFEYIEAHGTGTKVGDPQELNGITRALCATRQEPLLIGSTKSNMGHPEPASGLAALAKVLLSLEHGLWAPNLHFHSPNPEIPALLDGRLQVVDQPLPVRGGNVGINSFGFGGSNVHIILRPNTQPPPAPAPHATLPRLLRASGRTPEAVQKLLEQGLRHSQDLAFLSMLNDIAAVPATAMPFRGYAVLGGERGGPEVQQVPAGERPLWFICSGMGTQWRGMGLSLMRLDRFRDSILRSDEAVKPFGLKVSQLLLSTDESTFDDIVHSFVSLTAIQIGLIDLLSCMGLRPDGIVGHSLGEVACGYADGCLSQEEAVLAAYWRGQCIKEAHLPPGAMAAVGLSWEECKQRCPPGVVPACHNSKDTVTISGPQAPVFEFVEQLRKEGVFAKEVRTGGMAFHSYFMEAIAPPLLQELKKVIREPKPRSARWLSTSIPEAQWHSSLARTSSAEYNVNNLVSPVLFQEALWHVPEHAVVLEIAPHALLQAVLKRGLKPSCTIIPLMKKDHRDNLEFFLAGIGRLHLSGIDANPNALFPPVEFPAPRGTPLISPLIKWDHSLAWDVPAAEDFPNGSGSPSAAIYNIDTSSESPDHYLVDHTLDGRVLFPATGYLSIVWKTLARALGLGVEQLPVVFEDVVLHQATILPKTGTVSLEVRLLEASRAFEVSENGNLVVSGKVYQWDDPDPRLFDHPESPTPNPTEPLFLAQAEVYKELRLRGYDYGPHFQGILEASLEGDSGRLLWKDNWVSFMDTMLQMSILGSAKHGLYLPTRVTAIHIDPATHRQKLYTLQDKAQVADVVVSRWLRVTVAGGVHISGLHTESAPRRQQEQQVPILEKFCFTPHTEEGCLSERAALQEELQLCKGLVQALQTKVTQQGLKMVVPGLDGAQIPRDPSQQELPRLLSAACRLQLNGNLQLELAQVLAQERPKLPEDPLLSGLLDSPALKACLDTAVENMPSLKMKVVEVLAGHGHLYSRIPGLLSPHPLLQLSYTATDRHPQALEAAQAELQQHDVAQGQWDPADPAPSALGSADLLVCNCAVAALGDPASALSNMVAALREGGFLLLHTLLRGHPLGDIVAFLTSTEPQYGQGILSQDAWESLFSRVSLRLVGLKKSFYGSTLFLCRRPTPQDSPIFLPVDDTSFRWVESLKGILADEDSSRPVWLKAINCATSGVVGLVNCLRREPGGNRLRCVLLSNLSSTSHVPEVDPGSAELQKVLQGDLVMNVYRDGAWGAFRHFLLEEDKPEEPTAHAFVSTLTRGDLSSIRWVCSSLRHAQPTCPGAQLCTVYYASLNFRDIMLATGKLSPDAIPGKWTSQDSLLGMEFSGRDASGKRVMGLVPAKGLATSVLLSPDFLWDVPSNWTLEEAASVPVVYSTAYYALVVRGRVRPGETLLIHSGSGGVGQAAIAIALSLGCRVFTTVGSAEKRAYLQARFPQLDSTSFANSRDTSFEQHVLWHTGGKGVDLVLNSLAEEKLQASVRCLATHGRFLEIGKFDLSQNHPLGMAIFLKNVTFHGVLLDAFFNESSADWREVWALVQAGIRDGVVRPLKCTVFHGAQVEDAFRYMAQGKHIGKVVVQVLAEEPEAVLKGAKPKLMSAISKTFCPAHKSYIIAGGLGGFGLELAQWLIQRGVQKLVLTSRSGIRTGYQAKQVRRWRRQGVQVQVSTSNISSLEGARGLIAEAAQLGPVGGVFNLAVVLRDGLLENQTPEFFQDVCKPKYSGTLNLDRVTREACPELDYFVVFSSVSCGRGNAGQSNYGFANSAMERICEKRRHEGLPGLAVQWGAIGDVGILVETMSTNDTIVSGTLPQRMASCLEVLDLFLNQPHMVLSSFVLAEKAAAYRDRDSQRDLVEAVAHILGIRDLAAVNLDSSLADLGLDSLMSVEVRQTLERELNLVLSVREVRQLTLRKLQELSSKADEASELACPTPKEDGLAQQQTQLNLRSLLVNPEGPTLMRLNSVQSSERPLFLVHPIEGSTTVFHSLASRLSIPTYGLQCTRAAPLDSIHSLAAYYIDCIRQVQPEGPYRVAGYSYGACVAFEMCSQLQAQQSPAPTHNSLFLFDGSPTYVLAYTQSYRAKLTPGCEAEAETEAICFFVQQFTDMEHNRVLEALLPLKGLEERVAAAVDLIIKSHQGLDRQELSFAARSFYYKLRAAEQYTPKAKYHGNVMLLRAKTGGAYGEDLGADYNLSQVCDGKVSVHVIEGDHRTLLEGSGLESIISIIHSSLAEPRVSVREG
smiles,measurement,setting,value
CCC(C)N(C)C(=O)c1cc2ccccc2c(-c2ccccc2Cl)n1 (stereo not given),AC50,[1],3.89 µM (active)
same,outcome,[2],inactive
same,outcome,[3],inactive
same,outcome,[4],inactive
same,outcome,[5],inactive
same,outcome,[6],inactive
same,AC50,[7],37.7 µM (active)
same,outcome,[8],inactive
Nc1nc(=S)c2[nH]cnc2[nH]1,AC50,[2],3.1 µM (active)
same,AC50,[9],9.16 µM (active)
same,outcome,[3],inactive
same,AC50,[4],6.05 µM (active)
same,outcome,[5],inactive
same,AC50,[6],7.04 µM (active)
same,AC50,[10],6.74 µM (active)
same,AC50,[7],76.1 µM (active)
same,outcome,[8],inactive
CCCCC(CC)CO (stereo not given),AC50,[3],59.8 µM (active)
same,outcome,[4],inactive
same,outcome,[5],inactive
same,outcome,[6],inactive
same,AC50,[7],39.1 µM (active)
same,outcome,[8],inactive
Cc1cc(SC2=C(O)C[C@@](CCc3ccc(N)cc3)(C(C)C)OC2=O)c(C(C)(C)C)cc1CO,outcome,[3],inactive
same,outcome,[4],inactive
same,outcome,[5],inactive
same,outcome,[6],inactive
same,outcome,[10],inactive
same,AC50,[7],29.6 µM (active)
same,outcome,[8],inactive
O=[Si]=O,outcome,[4],inactive
same,outcome,[5],inactive
same,outcome,[6],inactive
same,outcome,[10],inactive
same,AC50,[7],76.6 µM (active)
same,outcome,[8],inactive
NCCOCCOCCN,outcome,[9],inactive
same,outcome,[3],inactive
same,outcome,[4],inactive
same,outcome,[5],inactive
same,outcome,[6],inactive
same,AC50,[7],50 µM (active)
same,outcome,[8],inactive
O=Cc1ccccc1C=O,outcome,[9],inactive
same,outcome,[3],inactive
same,outcome,[4],inactive
same,outcome,[5],inactive
same,outcome,[6],inactive
same,AC50,[7],18.5 µM (active)
same,outcome,[8],inactive
CCCCCCC(C=O)=Cc1ccccc1,outcome,[4],inactive
same,outcome,[5],inactive
same,outcome,[6],inactive
same,outcome,[7],inactive
same,outcome,[8],inactive
CN(C)C(=O)NC1(c2ccccc2)CCN(CC[C@@]2(c3ccc(F)c(F)c3)CN(C(=O)c3ccccc3)CCO2)CC1,AC50,[9],29.5 µM (active)
same,outcome,[3],inactive
same,outcome,[4],inactive
same,outcome,[5],inactive
same,outcome,[6],inactive
same,AC50,[7],47 µM (active)
same,outcome,[8],inactive
C/C=C/c1ccc(OC)cc1,outcome,[9],inactive
same,outcome,[4],inactive
same,outcome,[5],inactive
same,outcome,[6],inactive
same,AC50,[7],50 µM (active)
same,outcome,[8],inactive
CCCCCCCCCCCCCCOS(=O)(=O)O,outcome,[3],inactive
same,outcome,[4],inactive
same,outcome,[5],inactive
same,outcome,[6],inactive
same,AC50,[7],72.7 µM (active)
same,outcome,[8],inactive
CC(C)c1cccc(C(C)C)c1,outcome,[9],inactive
same,outcome,[3],inactive
same,outcome,[4],inactive
same,outcome,[5],inactive
same,outcome,[6],inactive
same,AC50,[7],66.1 µM (active)
same,outcome,[8],inactive
C=CCCCCCCCCCCCC,outcome,[3],inactive
same,outcome,[4],inactive
same,outcome,[5],inactive
same,outcome,[6],inactive
same,outcome,[10],inactive
same,outcome,[7],inactive
same,outcome,[8],inactive
Cc1cn([C@H]2C=C[C@@H](CO)O2)c(=O)[nH]c1=O,outcome,[3],inactive
same,outcome,[4],inactive
same,outcome,[5],inactive
same,outcome,[6],inactive
same,outcome,[10],inactive
same,AC50,[7],69.4 µM (active)
same,outcome,[8],inactive
Cc1ccc(C(C)(C)C)c(O)c1,outcome,[4],inactive
same,outcome,[5],inactive
same,outcome,[6],inactive
same,AC50,[7],41.7 µM (active)
same,outcome,[8],inactive
CC(=O)OCC(COC(C)=O)OC(C)=O,outcome,[9],inactive
same,outcome,[3],inactive
same,outcome,[4],inactive
same,outcome,[5],inactive
same,outcome,[6],inactive
same,AC50,[7],12 µM (active)
same,outcome,[8],inactive
CC1(C)C(=O)NC(=O)N1CO,outcome,[9],inactive
same,outcome,[3],inactive
same,outcome,[4],inactive
same,outcome,[5],inactive
same,outcome,[6],inactive
same,outcome,[10],inactive
same,AC50,[7],50 µM (active)
same,outcome,[8],inactive
